Paper PMC7862700, “An all-to-all approach to the identification of sequence-specific readers for epigenetic DNA modifications on cytosine”

Columns and labels:
Experiment in all cases: DAPPL (digital affinity profiling via proximity ligation, sequencing); 10 mM Tris-HCl pH 7.5, 50 mM NaCl, 1 mM DTT, 4% glycerol, room temperature, 30 min; GST-TFs on glutathione beads, 16-mer random dsDNA library, 0.1% formaldehyde crosslink after washing; high values mean tight binding
[1] = molecular target: T1, FEV (Homo sapiens, UniProt Q99581 1-238); conditions: protein: recombinant; tags: N-terminal GST; dsDNA, one strand shown
T1 sequence: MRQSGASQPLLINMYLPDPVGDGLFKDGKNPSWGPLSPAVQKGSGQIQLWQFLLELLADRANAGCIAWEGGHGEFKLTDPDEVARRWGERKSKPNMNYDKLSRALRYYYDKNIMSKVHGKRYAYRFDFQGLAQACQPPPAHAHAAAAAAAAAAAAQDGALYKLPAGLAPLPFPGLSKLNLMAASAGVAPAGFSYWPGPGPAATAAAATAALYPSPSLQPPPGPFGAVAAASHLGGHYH
In short: (§1)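 Binding signal is given per hexamer as its read frequency for a factor divided by its frequency in the tag-only sample. GST-fused human transcription factors were expressed in yeast, captured on glutathione beads, barcoded with DNA and pooled with that sample, then incubated with 200 nmole of a 16-mer random double-stranded DNA library in Tris/NaCl/DTT/glycerol buffer for 30 min at room temperature. The pools were then washed, crosslinked, proximity-ligated, amplified by PCR and sequenced on an Illumina NextSeq500.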

[2] = molecular target: ETV5 (Homo sapiens, UniProt P41161 1-510); conditions: protein: recombinant; tags: N-terminal GST; dsDNA, one strand shown
ETV5, sequence (P41161 whole entry): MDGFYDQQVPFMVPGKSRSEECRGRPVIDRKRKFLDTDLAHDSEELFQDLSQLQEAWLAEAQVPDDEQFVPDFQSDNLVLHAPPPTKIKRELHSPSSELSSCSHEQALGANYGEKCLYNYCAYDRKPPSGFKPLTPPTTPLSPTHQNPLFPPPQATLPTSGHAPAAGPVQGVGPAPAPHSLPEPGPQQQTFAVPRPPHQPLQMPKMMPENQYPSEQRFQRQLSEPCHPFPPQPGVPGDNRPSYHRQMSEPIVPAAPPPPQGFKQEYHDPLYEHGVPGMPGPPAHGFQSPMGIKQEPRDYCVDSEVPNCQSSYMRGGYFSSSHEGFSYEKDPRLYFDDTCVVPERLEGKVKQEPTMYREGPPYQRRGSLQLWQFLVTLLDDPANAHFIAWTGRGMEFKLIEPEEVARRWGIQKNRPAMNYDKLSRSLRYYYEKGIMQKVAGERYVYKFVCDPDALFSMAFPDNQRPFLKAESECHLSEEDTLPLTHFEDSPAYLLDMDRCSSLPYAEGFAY
In short: as §1

[3] = molecular target: HSF1 (Homo sapiens, UniProt Q00613 1-529); conditions: protein: recombinant; tags: N-terminal GST; chain copies: 3; dsDNA, one strand shown
HSF1, sequence (Q00613 whole entry): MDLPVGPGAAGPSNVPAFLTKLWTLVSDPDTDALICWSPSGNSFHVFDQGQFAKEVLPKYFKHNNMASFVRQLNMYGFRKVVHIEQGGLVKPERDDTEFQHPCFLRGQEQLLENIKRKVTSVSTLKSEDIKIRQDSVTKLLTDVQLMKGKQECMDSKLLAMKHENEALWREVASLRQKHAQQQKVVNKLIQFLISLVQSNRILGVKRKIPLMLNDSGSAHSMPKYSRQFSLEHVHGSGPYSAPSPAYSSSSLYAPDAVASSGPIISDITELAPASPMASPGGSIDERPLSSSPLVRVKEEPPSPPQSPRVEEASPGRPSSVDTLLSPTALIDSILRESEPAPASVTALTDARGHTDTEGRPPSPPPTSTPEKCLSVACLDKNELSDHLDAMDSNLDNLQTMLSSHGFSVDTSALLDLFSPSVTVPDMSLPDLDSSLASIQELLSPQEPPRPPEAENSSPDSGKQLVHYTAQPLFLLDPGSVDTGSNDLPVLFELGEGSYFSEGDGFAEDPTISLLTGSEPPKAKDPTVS
In short: as §1

[4] = molecular target: T2, SPIC (Homo sapiens, UniProt Q8N5J4 1-248); conditions: protein: recombinant; tags: N-terminal GST; dsDNA, one strand shown
T2 sequence: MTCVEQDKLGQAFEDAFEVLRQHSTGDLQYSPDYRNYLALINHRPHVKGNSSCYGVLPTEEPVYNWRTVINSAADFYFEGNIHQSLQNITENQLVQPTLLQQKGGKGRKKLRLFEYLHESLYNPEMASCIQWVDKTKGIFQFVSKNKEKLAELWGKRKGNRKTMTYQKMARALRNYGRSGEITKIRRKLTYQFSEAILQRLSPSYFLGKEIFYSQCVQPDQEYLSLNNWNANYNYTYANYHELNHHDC
In short: as §1

[5] = molecular target: ELF4 (Homo sapiens, UniProt Q99607 1-663); conditions: protein: recombinant; tags: N-terminal GST; dsDNA, one strand shown
ELF4, sequence (Q99607 whole entry): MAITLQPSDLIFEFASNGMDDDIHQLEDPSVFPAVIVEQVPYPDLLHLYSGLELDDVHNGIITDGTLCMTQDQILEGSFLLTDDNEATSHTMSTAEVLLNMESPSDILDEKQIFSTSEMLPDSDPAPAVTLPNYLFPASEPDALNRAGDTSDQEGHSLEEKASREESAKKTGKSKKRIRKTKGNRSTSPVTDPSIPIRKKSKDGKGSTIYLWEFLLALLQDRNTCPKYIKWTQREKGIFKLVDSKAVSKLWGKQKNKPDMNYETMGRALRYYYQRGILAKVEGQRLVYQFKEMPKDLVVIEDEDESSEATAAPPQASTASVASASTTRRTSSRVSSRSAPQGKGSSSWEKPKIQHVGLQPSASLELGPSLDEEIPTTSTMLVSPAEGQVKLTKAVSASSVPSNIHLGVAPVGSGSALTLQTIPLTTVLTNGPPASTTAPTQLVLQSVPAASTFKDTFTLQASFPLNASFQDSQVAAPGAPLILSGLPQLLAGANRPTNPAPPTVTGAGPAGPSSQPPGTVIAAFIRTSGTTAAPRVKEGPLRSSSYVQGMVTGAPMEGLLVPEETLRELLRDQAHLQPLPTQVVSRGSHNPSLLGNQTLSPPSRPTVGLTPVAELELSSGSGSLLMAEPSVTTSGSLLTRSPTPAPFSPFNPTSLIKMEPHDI
In short: as §1

[6] = molecular target: T3, ELK4 (Homo sapiens, UniProt P28324-2 1-405); conditions: protein: recombinant; tags: N-terminal GST; dsDNA, one strand shown
T3 sequence: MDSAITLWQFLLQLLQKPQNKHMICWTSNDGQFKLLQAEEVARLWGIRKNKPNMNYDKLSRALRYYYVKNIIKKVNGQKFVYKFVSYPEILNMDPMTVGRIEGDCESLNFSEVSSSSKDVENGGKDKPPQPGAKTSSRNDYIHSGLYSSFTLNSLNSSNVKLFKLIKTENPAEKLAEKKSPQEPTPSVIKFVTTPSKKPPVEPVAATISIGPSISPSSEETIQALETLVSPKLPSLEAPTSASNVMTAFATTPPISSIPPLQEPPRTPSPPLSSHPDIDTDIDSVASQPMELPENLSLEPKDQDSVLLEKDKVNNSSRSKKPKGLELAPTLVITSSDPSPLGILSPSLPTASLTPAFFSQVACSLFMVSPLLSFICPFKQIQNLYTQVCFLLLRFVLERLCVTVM
In short: as §1

[7] = molecular target: T4, ETV2 (Homo sapiens, UniProt O00321 1-342); conditions: protein: recombinant; tags: N-terminal GST; dsDNA, one strand shown
T4 sequence: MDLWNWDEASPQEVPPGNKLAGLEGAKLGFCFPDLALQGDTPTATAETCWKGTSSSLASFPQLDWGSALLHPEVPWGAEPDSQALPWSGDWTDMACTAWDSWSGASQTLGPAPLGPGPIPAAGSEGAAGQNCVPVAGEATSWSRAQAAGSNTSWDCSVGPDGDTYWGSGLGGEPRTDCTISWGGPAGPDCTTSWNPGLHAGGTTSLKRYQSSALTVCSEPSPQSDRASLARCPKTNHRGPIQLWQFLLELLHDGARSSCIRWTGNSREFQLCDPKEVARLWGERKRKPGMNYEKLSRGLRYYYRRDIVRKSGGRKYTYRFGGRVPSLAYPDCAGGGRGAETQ
In short: as §1

[8] = molecular target: T5, ELF3 (Homo sapiens, UniProt P78545 1-371); conditions: protein: recombinant; tags: N-terminal GST; dsDNA, one strand shown
T5 sequence: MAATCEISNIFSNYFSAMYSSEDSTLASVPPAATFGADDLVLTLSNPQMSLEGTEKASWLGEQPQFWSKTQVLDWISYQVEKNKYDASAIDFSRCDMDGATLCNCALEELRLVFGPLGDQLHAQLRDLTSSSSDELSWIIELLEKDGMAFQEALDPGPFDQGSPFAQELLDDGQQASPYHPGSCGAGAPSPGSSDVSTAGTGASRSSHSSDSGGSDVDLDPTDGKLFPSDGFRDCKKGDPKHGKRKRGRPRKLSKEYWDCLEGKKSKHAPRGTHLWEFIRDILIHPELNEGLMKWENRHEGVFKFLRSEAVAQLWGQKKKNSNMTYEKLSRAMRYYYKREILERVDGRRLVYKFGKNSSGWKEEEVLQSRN
In short: as §1

[9] = molecular target: CRX (Homo sapiens, UniProt O43186 1-299); conditions: protein: recombinant; tags: N-terminal GST; dsDNA, one strand shown
CRX, sequence (O43186 whole entry): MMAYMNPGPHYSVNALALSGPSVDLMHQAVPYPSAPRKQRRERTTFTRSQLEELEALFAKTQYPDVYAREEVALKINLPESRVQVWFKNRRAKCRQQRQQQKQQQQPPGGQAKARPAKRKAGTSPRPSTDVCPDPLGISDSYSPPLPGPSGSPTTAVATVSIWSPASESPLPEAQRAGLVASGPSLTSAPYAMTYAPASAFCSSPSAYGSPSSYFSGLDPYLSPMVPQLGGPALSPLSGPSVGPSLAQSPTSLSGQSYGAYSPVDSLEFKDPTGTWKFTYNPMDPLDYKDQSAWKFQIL
In short: as §1

[10] = molecular target: ETV1 (Homo sapiens, UniProt P50549 1-477); conditions: protein: recombinant; tags: N-terminal GST; dsDNA, one strand shown
ETV1, sequence (P50549 whole entry): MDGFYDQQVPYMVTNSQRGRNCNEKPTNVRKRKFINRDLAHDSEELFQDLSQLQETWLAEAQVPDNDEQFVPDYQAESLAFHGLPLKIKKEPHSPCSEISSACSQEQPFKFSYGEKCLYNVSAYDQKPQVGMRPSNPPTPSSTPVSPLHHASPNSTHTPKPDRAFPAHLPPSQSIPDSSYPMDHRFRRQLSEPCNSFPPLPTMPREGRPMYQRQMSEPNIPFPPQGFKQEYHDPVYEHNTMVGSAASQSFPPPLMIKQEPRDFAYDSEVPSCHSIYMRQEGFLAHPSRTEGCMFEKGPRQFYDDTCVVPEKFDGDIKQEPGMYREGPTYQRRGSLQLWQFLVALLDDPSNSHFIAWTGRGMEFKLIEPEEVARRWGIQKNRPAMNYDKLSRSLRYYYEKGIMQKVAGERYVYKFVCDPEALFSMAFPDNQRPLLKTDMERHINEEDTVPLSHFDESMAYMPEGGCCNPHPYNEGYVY
In short: as §1

[11] = molecular target: T6, ERF (Homo sapiens, UniProt P50548 1-548); conditions: protein: recombinant; tags: N-terminal GST; dsDNA, one strand shown
T6 sequence: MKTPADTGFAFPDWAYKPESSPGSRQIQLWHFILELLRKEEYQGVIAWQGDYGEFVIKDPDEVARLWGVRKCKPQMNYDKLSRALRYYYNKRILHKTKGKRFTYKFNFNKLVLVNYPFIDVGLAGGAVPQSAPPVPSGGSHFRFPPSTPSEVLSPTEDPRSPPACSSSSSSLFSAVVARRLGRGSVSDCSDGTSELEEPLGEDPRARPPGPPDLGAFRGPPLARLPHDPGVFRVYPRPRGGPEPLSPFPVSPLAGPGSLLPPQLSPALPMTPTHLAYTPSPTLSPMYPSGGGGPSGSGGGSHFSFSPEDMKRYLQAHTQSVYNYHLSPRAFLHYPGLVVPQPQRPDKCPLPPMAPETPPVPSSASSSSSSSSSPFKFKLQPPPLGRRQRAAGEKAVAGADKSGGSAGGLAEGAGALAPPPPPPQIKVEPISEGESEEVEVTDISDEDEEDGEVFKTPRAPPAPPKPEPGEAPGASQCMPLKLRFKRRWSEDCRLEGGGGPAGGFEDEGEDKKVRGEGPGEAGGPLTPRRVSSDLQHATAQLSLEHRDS
In short: as §1

[12] = molecular target: T7, ETV3L (Homo sapiens, UniProt Q6ZN32 1-361); conditions: protein: recombinant; tags: N-terminal GST; dsDNA, one strand shown
T7 sequence: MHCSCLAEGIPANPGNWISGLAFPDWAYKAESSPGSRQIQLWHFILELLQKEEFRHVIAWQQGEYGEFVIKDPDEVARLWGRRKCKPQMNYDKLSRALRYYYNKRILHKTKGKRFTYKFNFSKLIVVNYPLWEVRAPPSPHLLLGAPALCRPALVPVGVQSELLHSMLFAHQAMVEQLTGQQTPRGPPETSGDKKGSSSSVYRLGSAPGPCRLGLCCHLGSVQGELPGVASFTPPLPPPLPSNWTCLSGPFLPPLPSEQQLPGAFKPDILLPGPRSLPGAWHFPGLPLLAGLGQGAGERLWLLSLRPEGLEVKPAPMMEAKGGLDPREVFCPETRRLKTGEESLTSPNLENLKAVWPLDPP
In short: as §1

[13] = molecular target: T8, ETS2 (Homo sapiens, UniProt P15036 1-469); conditions: protein: recombinant; tags: N-terminal GST; dsDNA, one strand shown
T8 sequence: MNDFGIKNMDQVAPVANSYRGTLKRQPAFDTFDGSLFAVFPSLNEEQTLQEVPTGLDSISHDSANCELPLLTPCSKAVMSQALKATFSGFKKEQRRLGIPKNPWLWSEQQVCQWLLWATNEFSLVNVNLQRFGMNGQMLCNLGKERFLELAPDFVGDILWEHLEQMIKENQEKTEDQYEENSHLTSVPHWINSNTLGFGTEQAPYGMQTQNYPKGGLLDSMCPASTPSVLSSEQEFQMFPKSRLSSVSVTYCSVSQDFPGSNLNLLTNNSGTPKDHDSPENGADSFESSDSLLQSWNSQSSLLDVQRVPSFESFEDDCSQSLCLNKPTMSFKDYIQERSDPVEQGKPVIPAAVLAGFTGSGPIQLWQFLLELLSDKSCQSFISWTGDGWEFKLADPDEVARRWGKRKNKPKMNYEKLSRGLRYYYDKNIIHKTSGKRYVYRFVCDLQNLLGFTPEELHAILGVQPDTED
In short: as §1

[14] = molecular target: T9, SPDEF (Homo sapiens, UniProt O95238 1-335); conditions: protein: recombinant; tags: N-terminal GST; dsDNA, one strand shown
T9 sequence: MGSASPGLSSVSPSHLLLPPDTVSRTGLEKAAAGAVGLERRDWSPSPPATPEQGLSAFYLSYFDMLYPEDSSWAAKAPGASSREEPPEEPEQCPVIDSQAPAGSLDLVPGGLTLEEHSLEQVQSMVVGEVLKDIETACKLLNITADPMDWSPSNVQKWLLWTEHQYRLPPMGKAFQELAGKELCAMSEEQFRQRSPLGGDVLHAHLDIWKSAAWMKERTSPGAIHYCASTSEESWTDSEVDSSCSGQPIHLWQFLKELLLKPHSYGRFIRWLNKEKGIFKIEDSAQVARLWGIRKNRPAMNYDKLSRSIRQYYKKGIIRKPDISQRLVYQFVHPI
In short: as §1

[15] = molecular target: T10, ETV7 (Homo sapiens, UniProt Q9Y603 1-341); conditions: protein: recombinant; tags: N-terminal GST; dsDNA, one strand shown
T10 sequence: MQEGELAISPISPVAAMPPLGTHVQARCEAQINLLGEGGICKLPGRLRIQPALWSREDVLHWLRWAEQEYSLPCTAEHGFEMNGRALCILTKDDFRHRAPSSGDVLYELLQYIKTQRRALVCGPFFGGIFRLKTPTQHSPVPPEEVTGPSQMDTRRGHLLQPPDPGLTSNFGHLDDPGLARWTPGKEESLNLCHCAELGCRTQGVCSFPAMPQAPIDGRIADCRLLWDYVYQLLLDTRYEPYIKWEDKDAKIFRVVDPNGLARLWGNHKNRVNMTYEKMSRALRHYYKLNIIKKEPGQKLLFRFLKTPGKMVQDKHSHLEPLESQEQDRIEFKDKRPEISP
In short: as §1

[16] = molecular target: T11, ELF5 (Homo sapiens, UniProt Q9UKW6-2 1-255); conditions: protein: recombinant; tags: N-terminal GST; dsDNA, one strand shown
T11 sequence: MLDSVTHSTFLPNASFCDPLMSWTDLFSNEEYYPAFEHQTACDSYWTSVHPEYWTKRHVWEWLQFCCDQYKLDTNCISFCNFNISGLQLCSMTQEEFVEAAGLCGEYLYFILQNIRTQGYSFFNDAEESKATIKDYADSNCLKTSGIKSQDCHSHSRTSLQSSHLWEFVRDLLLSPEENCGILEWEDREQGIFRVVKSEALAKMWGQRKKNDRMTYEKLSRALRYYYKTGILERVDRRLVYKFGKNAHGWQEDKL
In short: as §1

[17] = molecular target: T12, ETV3 (Homo sapiens, UniProt P41162-2 1-143); conditions: protein: recombinant; tags: N-terminal GST; dsDNA, one strand shown
T12 sequence: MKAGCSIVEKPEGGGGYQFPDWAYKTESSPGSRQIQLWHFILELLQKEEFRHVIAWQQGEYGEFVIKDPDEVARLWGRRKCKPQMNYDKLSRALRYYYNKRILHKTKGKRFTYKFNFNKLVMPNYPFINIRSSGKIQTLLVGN
In short: as §1

[18] = molecular target: ETV6 (Homo sapiens, UniProt P41212 1-452); conditions: protein: recombinant; tags: N-terminal GST; dsDNA, one strand shown
ETV6, sequence (P41212 whole entry): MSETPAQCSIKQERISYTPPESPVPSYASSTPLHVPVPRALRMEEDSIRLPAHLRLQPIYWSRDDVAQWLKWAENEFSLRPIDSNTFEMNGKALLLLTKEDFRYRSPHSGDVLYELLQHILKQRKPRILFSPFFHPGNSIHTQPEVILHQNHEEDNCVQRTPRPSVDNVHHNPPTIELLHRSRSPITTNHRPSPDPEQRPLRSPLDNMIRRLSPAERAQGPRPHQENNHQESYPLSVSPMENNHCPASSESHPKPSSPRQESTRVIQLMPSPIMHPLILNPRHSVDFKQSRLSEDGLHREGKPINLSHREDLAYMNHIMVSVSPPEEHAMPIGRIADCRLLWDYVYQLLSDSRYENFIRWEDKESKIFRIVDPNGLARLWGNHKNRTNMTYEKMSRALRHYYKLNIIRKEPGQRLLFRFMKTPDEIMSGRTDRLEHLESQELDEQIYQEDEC
In short: as §1

CATCCT
binding signal [1]: 1.59 fold enrichment (6-mer frequency, TF over GST control)
binding signal [2]: 1.63 fold enrichment (6-mer frequency, TF over GST control)
binding signal [3]: 1.12 fold enrichment (6-mer frequency, TF over GST control)
binding signal [4]: 1.63 fold enrichment (6-mer frequency, TF over GST control)
binding signal [5]: 1.62 fold enrichment (6-mer frequency, TF over GST control)
binding signal [6]: 1.51 fold enrichment (6-mer frequency, TF over GST control)
binding signal [7]: 1.63 fold enrichment (6-mer frequency, TF over GST control)
binding signal [8]: 1.59 fold enrichment (6-mer frequency, TF over GST control)
binding signal [9]: 1.21 fold enrichment (6-mer frequency, TF over GST control)
binding signal [10]: 1.55 fold enrichment (6-mer frequency, TF over GST control)
binding signal [11]: 1.49 fold enrichment (6-mer frequency, TF over GST control)
binding signal [12]: 1.69 fold enrichment (6-mer frequency, TF over GST control)
binding signal [13]: 1.61 fold enrichment (6-mer frequency, TF over GST control)
binding signal [14]: 2.33 fold enrichment (6-mer frequency, TF over GST control)
binding signal [15]: 1.5 fold enrichment (6-mer frequency, TF over GST control)
binding signal [16]: 2.13 fold enrichment (6-mer frequency, TF over GST control)
binding signal [17]: 1.86 fold enrichment (6-mer frequency, TF over GST control)
binding signal [18]: 1.65 fold enrichment (6-mer frequency, TF over GST control)
